Records with an inconclusive call do not appear. A call without a number means that no potency is given here. Calls of active or inactive are those of the source. Unless noted, the call rests on the fitted dose curve; in most records, active means well fitted curve in the direction sought with a large enough effect in the repeat runs; inconclusive means weak or mixed curves; inactive means no such curve, though single readings can be large; an effect the other way counts as inactive or inconclusive.
Assays:
[1] = qHTS assay to test for compound auto fluorescence at 460 nm (blue) in HEK293 cell free culture (AID 720681)
Outline: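 Compounds were added to cell-free DMEM with 10% FBS and fluorescence read directly. The blue channel used 405 nm excitation and 460 nm emission, with triamterene as the reference fluorophore.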

[2] = qHTS assay to test for compound auto fluorescence at 590 nm (red) in HEK293 cell free culture (AID 720683)
Outline: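 Cell-free wells of DMEM with 10% FBS received compound, and intrinsic fluorescence was read at excitation/emission 540/590 nm. Values expressed as equivalence to Rose Bengal sodium.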

[3] = qHTS assay to test for compound auto fluorescence at 590 nm (red) in HepG2 cell free culture (AID 720684)
Outline: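 Rose Bengal sodium served as the reference for red signal. Test compounds were dispensed into serum-containing MEM (10% FBS) without cells, and plates were read at 540/590 nm.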

[4] = qHTS assay to test for compound auto fluorescence at 460 nm (blue) in HepG2 cell free culture (AID 720685)
Outline: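 Cell-free plates of MEM plus 10% FBS received 23 nL compound or DMSO vehicle; blue-channel (405/460 nm) intensity scored against triamterene as reference fluorophore.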

[5] = qHTS assay to test for compound auto fluorescence at 535 nm (green) in HepG2 cell free culture (AID 720686)
[6] = qHTS assay to test for compound auto fluorescence at 460 nm (blue) in HepG2 cells (AID 720687)
Outline: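 HepG2 cells in MEM with 10% FBS, attached overnight at 37 C, were exposed to compound or DMSO for 1 hr at 37 C, 5% CO2. Blue fluorescence was read at 405/460 nm, with triamterene as reference fluorophore.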

[7] = molecular target: Glucocorticoid receptor (Homo sapiens) (UniProt P04150); test: qHTS assay to identify small molecule agonists of the glucocorticoid receptor (GR) signaling pathway (AID 720691; active means well fitted activation curve with a large enough effect in the signal ratio in the repeat runs, not every such curve was filed as active; the % refers to the signal ratio)
Sequence of Glucocorticoid receptor (Homo sapiens) (P04150 whole entry, looked up): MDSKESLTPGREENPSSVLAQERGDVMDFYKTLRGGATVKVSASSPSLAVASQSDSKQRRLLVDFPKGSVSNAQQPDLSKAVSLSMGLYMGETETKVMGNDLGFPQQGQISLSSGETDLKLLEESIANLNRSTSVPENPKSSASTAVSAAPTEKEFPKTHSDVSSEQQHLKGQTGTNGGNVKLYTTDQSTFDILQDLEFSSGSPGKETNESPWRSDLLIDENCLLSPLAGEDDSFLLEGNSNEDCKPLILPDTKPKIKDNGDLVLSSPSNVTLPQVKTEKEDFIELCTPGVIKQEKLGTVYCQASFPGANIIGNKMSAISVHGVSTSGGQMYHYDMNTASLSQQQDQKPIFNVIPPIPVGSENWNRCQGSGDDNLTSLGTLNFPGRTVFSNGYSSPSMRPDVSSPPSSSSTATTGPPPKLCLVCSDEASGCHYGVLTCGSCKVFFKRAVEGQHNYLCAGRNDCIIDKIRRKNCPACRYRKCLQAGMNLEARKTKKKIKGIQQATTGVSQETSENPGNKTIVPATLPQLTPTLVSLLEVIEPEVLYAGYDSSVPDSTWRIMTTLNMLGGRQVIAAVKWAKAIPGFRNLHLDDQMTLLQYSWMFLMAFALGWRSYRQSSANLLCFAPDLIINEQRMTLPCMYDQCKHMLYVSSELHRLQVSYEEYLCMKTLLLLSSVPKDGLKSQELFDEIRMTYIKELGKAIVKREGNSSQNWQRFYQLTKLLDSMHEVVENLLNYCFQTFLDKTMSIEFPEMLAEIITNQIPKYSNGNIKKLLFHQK
Outline: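 Compounds in DMSO, alongside positive controls, were added to GR-bla HeLa reporter cells and incubated 18 h at 37 C; GRE-driven beta-lactamase was detected by fluorescence after 2 h with FRET substrate at room temperature.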

[8] = molecular target: Glucocorticoid receptor (Homo sapiens) (UniProt P04150); test: qHTS assay to identify small molecule antagonists of the glucocorticoid receptor (GR) signaling pathway (AID 720692; active means well fitted inhibition curve with a large enough effect in the signal ratio in the repeat runs, not every such curve was filed as active; the % refers to the signal ratio)
Outline: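 In a 1536-well cell format, compounds were added 4 h after seeding GR-bla HeLa cells, together with dexamethasone at 5 nM final; reporter activity was measured by FRET-substrate fluorescence following 18 h at 37 C.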

[9] = qHTS assay to identify small molecule antagonists of the glucocorticoid receptor (GR) signaling pathway - cell viability counter screen (AID 720693); further: nearly all actives have a fitted effect of over 55% in size
[10] = qHTS assay for identifying genotoxic compounds that show differential cytotoxicity against isogenic chicken DT40 cell lines with known DNA damage response pathways - wild type cell line (AID 743012); further: nearly all actives have a fitted effect of over 60% in size; further: potency means the concentration at half of the fitted maximal effect
Outline: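 Viability of DNA repair-proficient chicken DT40 cells was assessed by CellTiter-Glo luminescence following 40 h compound exposure at 37 C/5% CO2.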

[11] = qHTS assay for identifying genotoxic compounds that show differential cytotoxicity against isogenic chicken DT40 cell lines with known DNA damage response pathways - Rev3 mutant cell line (AID 743014); further: nearly all actives have a fitted effect of over 55% in size; further: potency means the concentration at half of the fitted maximal effect
[12] = qHTS assay for identifying genotoxic compounds that show differential cytotoxicity against isogenic chicken DT40 cell lines with known DNA damage response pathways - Rad54/Ku70 mutant cell line (AID 743015); further: nearly all actives have a fitted effect of over 60% in size; further: potency means the concentration at half of the fitted maximal effect
[13] = qHTS assay to identify small molecule antagonists of the androgen receptor (AR) signaling pathway - cell viability counter screen (AID 743033; further: nearly all actives have a fitted effect of over 45% in size)
[14] = qHTS assay to test for compound auto fluorescence at 535 nm (green) in HEK293 cell free culture (AID 720682)
Outline: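 Fluorescein serves as the green reference fluorophore; each compound's intrinsic emission at 535 nm (excitation 485 nm) is reported as an equivalent amount of that dye, measured in serum-containing DMEM without cells.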

[15] = qHTS assay to identify small molecule antagonists of the androgen receptor (AR) signaling pathway using the MDA cell line - cell viability counter screen (AID 743041; further: nearly all actives have a fitted effect of over 45% in size)
Outline: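 Cytotoxicity counter screen: MDA-kb2 AR-luc cells, compound + R1881, 16 h, 37C, 0% CO2; CellTiter-Fluor added at 15.5 h, fluorescence read after 30 min.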

[16] = molecular target: Androgen receptor (Homo sapiens) (UniProt P10275); test: qHTS assay to identify small molecule antagonists of the androgen receptor (AR) signaling pathway (AID 743035; active means well fitted inhibition curve with a large enough effect in the signal ratio in the repeat runs, not every such curve was filed as active; the % refers to the signal ratio)
Sequence of Androgen receptor (Homo sapiens) (P10275 whole entry, looked up): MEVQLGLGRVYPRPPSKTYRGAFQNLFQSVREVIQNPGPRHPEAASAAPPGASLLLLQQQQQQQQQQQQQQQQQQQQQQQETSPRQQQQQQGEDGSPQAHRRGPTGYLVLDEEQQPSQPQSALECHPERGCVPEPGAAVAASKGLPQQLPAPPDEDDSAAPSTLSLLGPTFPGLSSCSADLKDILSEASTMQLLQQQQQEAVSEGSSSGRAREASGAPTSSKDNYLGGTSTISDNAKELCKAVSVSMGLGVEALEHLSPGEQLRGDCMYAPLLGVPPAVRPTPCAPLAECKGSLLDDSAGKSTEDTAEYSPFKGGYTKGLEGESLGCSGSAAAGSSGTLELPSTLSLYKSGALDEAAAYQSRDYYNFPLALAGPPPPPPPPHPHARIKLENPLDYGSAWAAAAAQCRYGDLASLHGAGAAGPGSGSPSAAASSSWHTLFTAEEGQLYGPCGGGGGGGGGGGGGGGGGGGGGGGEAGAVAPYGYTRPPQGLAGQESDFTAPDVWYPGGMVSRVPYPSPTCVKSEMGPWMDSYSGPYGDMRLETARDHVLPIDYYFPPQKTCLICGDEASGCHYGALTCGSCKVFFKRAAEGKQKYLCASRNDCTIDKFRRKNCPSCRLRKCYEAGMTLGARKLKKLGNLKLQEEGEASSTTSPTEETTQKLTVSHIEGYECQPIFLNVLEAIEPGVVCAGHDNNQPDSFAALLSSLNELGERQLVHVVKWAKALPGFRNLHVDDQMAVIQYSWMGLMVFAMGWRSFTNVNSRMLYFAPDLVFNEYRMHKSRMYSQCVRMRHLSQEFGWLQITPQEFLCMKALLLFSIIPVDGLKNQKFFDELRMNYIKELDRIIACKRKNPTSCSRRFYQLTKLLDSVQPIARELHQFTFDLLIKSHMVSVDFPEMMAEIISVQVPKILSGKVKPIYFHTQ
Outline: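 Reporter HEK293 cells were exposed to compounds and R1881 overnight (16 h, 37C); beta-lactamase activity was then quantified by FRET fluorescence.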

[17] = molecular target: Androgen receptor (Homo sapiens) (UniProt P10275); test: qHTS assay to identify small molecule agonists of the androgen receptor (AR) signaling pathway (AID 743036; active means well fitted activation curve with a large enough effect in the signal ratio in the repeat runs, with a control signal flat, not every such curve was filed as active; the % refers to the signal ratio)
Outline: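 Fluorescence from a beta-lactamase FRET substrate served as read-out in AR-UAS-bla GripTite HEK293 cells. Cells were treated with DMSO-dissolved compounds for 16 h at 37C, then with LiveBLAzer B/G substrate for 2 h at room temperature.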

[18] = molecular target: Androgen receptor (Homo sapiens) (UniProt P10275); test: qHTS assay to identify small molecule agonists of the androgen receptor (AR) signaling pathway using the MDA cell line (AID 743040; further: nearly all actives have a fitted effect of over 20% in size)
Outline: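 Luciferase read-out, ONE-Glo, 30 min RT. Cells: MDA-kb2 AR-luc, MMTV promoter with AR and GR response elements. Compound exposure 16 h, 37C, 0% CO2, after 5 h pre-incubation. qHTS agonist mode.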

[19] = molecular target: Androgen receptor (Homo sapiens) (UniProt P10275); test: qHTS assay to identify small molecule antagonists of the androgen receptor (AR) signaling pathway using the MDA cell line (AID 743042; further: nearly all actives have a fitted effect of over 55% in size)
Outline: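 MDA-kb2 breast carcinoma cells carrying MMTV-luciferase (AR/GR responsive) were co-treated with compounds and the agonist R1881 for 16 h at 37C. Inhibition read as ONE-Glo luminescence; CellTiter-Fluor fluorescence measured in parallel for cytotoxicity.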

Structure (SMILES)	outcome [1]	outcome [2]	outcome [3]	outcome [4]	outcome [5]	outcome [6]	Potency [7]	outcome [8]	outcome [9]	Potency [10]	Potency [11]	Potency [12]	outcome [13]	outcome [14]	Potency [15]	outcome [16]	outcome [17]	Potency [18]	outcome [19]
CN(C)CCCCl	inactive	inactive	inactive	inactive	inactive	inactive	inactive	inactive	inactive	inactive	inactive	inactive	inactive	–	–	–	–	–	–
C[C@]12CCC(=O)C=C1CC[C@H]1[C@@H]3CC[C@](O)(C(=O)CO)[C@@]3(C)C[C@H](O)[C@@]12F	inactive	inactive	inactive	inactive	inactive	inactive	–	–	–	23.7 µM (active)	11.9 µM (active)	21.1 µM (active)	inactive	inactive	inactive	–	–	–	–
COC(C)(OC)OC	inactive	inactive	inactive	inactive	–	inactive	inactive	inactive	inactive	inactive	–	inactive	inactive	inactive	inactive	inactive	inactive	inactive	inactive
CCc1occc(=O)c1O	inactive	inactive	inactive	inactive	inactive	inactive	inactive	–	–	inactive	inactive	–	inactive	inactive	inactive	–	–	–	–

— PubChem BioAssay (Tox21)
